Reference: PubChem BioAssay (NCI)
The panel holds about 83,000 compounds, 20% with a hit somewhere; the sample as a whole holds those more often.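 For each line, cells grew in 96-well plates with the test compound present at a single concentration for 48 hours.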 The source made the active and inactive calls.

Each compound was assayed on UO-31 renal (assay: NCI-60 one-dose screen, 48 h (100 = growth as untreated, 0 = no growth, -100 = all killed)). Conditions: 10 µM unless noted.
Method: Growth inhibition of the UO-31 human tumor cell line is measured as a screen for anti-cancer activity. Cells are grown in 96 well plates and exposed to the test compound for 48 hours. Compounds are tested at a single concentration, which is 10^-5 M for most compounds. The reported endpoint is percent growth (GI% or GIPRCNT), where numbers from 0 - 100% represent growth inhibition, and numbers from -100% - 0 represent cell death. For example, a value of 40 represents 60% growth inhibition. A value of 0 means no net growth occurred over the course of the experiment. A value of -40 indicates 40% of cells at the beginning of the experiment died by the end of the experiment. A value of -100 means all cells are dead at the end of the experiment.
NCI-60 Human Tumor Cell Lines Screen was performed using the standard one-dose NCI protocol, which is described in more detail at https://dtp.cancer.gov/discovery_development/nci-60/default.htm.
Compounds with GIPRCNT values below 10 were considered active. Activity score was based on GIPRCNT using the following formula: […]
Score is 0 for GIPRCNT values of 100 or above, 50 for GIPRCNT values of 0, and 100 for GIPRCNT values of -100.

Row | Structure (SMILES) | growth
1 | COc1cccc(/C=C/C(=O)c2ccc(NC(=O)COc3cccc4cccnc34)cc2)c1 | 82.8% (inactive)
2 | CC(C)(C)n1nnnc1C(Nc1nccs1)c1cc2cccc3ccc4cccc1c4c32 (stereo not given) | 84.9% (inactive)
3 | CCCCCCNC(=O)Oc1ccc(/C(=C(/C)c2ccc(OC)cc2)c2ccc(OCCN3CCCC3)cc2)cc1 | 38.7% (inactive)
4 | NNC(=O)c1sc2nc(-c3cnccn3)cc(-c3cccs3)c2c1N | 75.9% (inactive)
5 | CC(=O)NC(C)(C)C(=O)N1CCC[C@H]1C(=O)NC(C)(C)C(=O)N[C@@H](C)C(=O)NC(C)(C)C(=O)NC(C)(C)C(=O)N[C@@H](CCC(N)=O)C(=O)NC(C)(C)C(=O)N[C@H](C(=O)NC(C)(C)C(=O)NCC(=O)N[C@@H](CC(C)C)C(=O)NC(C)(C)C(=O)N1CCC[C@H]1C(=O)N[C@H](C(=O)NC(C)(C)C(=O)NC(C)(C)C(=O)N[C@@H](CCC(N)=O)C(=O)N[C@@H](CCC(N)=O)C(=O)N[C@H](CO)Cc1ccccc1)C(C)C)C(C)C | 97.7% [4.25 µM] (inactive)
6 | O=C(Cn1cc(CN2C(=O)c3ccc([N+](=O)[O-])cc3C2=O)nn1)Nc1ccc(F)cc1Cl | 81.3% (inactive)
7 | CC1(C)CC[C@]2(C(=O)N3CCCNCC3)CC[C@]3(C)C(=CC[C@@H]4[C@@]5(C)CCC(=O)C(C)(C)[C@@H]5CC[C@]43C)[C@H]2C1 | 95.3% (inactive)
8 | COC(=O)c1nc(-c2ccc(C)cc2)oc1S(=O)(=O)N1CCN(c2oc(-c3ccccc3)nc2C#N)CC1 | 94% (inactive)
9 | Fc1ccc(-c2cc3nc(C(Cl)Cl)nc(-c4cccs4)n3n2)cc1 | 40.6% (inactive)
10 | COc1ccc(C2CC(c3ccc(Nc4nc(NCCO)nc(Nc5ccc(Cl)cc5)n4)cc3)=Nc3c(N)nc(N)nc3N2)cc1 (stereo not given) | 56.2% (inactive)
11 | CC1OC(O[C@@H]2[C@H](O)C(CO)OC(O[C@H]3COC(O[C@H]4CC[C@]5(C)[C@H]6CC[C@]78OC[C@@]9(CC[C@](C)(C=O)C[C@H]97)C(=O)C[C@@]8(C)[C@]6(C)CC[C@H]5C4(C)C)[C@@H](O)[C@@H]3O)[C@H]2OC2OC[C@@H](O)[C@@H](O)[C@@H]2O)[C@@H](O)[C@@H](O)[C@H]1O (stereo not given in full) | 75.2% (inactive)
12 | CCOC(=O)c1c(NCC(=O)Nc2cccc(Cl)c2)sc2c1CCCC2 | 76.4% (inactive)
13 | O=C(/C=C1\C=CN(CCCCF)c2ccccc21)n1ccc2ccccc21 | 74.2% (inactive)
14 | C#C[C@]1(O)CC[C@H]2[C@@H]3CC=C4c5sc(-c6ccccn6)nc5CC[C@]4(C)[C@H]3CC[C@@]21C | 35.8% (inactive)
15 | COc1cc(/C=N/n2cnc3oc(-c4ccccc4)cc3c2=N)cc(CN2CCN(C)CC2)c1O | 74% (inactive)
16 | COc1ccc2c(ccn2C(=O)N2c3ccccc3Sc3ccccc32)c1 | 55% (inactive)
17 | COc1ccc(-c2oc3cc(O)cc(O)c3c(=O)c2OC)cc1O | 26.2% (inactive)
18 | CCN(CC)CCN1C(=O)c2c(c3c4cccnc4[nH]c3c3ccc4ccccc4c23)C1=O | 53.2% (inactive)
19 | Cc1ccc(Cc2cnc(NC(=O)/C(C#N)=C/c3ccc(-c4ccc(Cl)cc4)o3)s2)cc1 | 90.1% (inactive)
20 | O=C(CN1C(=O)CSC1=O)Nc1ccc(C(=O)/C=C/c2cc3ccccc3nc2Cl)cc1 | 59.5% (inactive)

Row | Structure (SMILES) | growth
21 | Cc1ccc(-c2cc(-c3ccc(N(C)C)cc3)n3c(n2)nc2ccccc23)cc1 | 41.8% (inactive)
22 | CCOC(=O)c1c(NC(=O)c2ccc(F)cc2F)sc2c1CCC(=O)C2 | 83.8% (inactive)
23 | O=C1C[C@@H](c2ccccc2)Oc2c(Cc3ccccc3O)c(O)c(Cc3cc(Cc4cc(Cc5ccccc5O)ccc4O)ccc3O)c(O)c21 | 66.6% (inactive)
24 | CS(=O)(=O)c1ccc2c(c1)c1c(n2S(=O)(=O)c2ccc(Cl)cc2)CCCC1 | 37.8% (inactive)
25 | COc1cc(C2CC(c3ccc(Nc4nc(NCCO)nc(Nc5ccc(Cl)cc5)n4)cc3)=Nc3c(N)nc(N)nc3N2)cc(OC)c1OC (stereo not given) | 85.1% (inactive)
26 | CCOC(=O)c1c(NC(=O)c2cccc(C(F)(F)F)c2)sc2c(CN3CCN(C)CC3)c(O)ccc12 | -95% (active)
27 | COc1cc2oc(-c3cccc(NC(=O)c4cc(NC(=O)[C@H](C)N)ccc4Cl)c3)cc(=O)c2c(OC)c1OC | 72.3% (inactive)
28 | C(=C(\C1=NCCN1)n1cnc2ccccc21)/c1cccc2ccccc12 | 62.2% (inactive)
29 | CC[C@H](C)[C@H]1NC(=O)[C@@H]([C@H](O)C(C)C)NC(=O)[C@@H](C)N(C)C(=O)[C@H](C)N(C)C(=O)[C@H](CC(C)C)NC(=O)[C@H](CC(C)C)N(C)C(=O)[C@H](C)N(C)C1=O | 5.19% (active)
30 | N/C(=N\c1nc2ccc([N+](=O)[O-])cc2s1)C(Cl)(Cl)Cl | 43.8% (inactive)
31 | Cc1ccc(-c2cc(-c3cccc4ccccc34)n3c(n2)nc2ccccc23)cc1 | 37.9% (inactive)
32 | Cc1ccc(NC(=O)c2cc(/C=C/C(=O)NO)cc(C(F)(F)F)c2)cc1Nc1nccc(-c2cccnc2)n1 | 18.8% (inactive)
33 | Cc1ccc(/C=C/CC(=O)Nc2ccc(C(=O)Nc3ccc(F)cc3N)nc2)cn1 | 25.3% (inactive)
34 | COc1ccc([C@H]2[C@H](O)C(=O)N2c2cc(OC)c(OC)c(OC)c2)cc1 | 32.4% (inactive)
35 | N#Cc1ccc(S(=O)(=O)Nc2ccc(-c3cnc(N)[nH]3)cc2)cc1 | 89.7% (inactive)
36 | Cc1cnc2nc(NN)[nH]n12 | 81.3% (inactive)
37 | O=S(=O)(NC1CC2CCC1C2)c1ccc2c(c1)C(=NO)c1cc(S(=O)(=O)NC3CC4CCC3C4)ccc1-2 (stereo not given) | -93% (active)
38 | Cc1ccc(-n2cc(/C=C/C(=O)c3ccc(S(C)(=O)=O)cc3)c(-c3ccc(S(C)(=O)=O)cc3)n2)cc1 | 85.5% (inactive)
39 | C#C[C@]1(O)CC[C@H]2[C@@H]3CC=C4c5sc(C6CC6)nc5CC[C@]4(C)[C@H]3CC[C@@]21C | 68.8% (inactive)
40 | CN1CCN(c2ccc3c(C(N)=O)c(NC(=O)c4ccc(C(C)(C)C)cc4)sc3c2)CC1 | 97.5% (inactive)
